Data reported in PubChem BioAssay AID1159580 (chemical genetic matrix, 2015).
Values joined by “and” are separate entries in the source; they are usually repeats but may differ in a detail not shown here. Identical values can stand only once. The campaign covered roughly 5,500 compounds. About 2,000 (36%) were called active. Inconclusive results (about 18%) are left out. Rule as the data show it: active = normalized growth mostly below about 0.91 (no sharp cut-off); inconclusive = no clear call, values can overlap the other calls; inactive = mostly above about 0.92. The list shows a part of the results.

Test: chemical genetic growth profiling, strain panel (AID 1159580);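 also: tested at 20 µM; growth read once vehicle control cultures reached saturation at 30 °C; 1 = growth at the plate median or of vehicle wells; lower values mean less growth of the strain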
Details: S. cerevisiae deletion strains, growth OD

Measured: normalized growth

O=c1ccc2cc(O)c(O)cc2o1
inactive: locus YAL013W, strain DEP1, active compounds read low 1.01 | locus YAL021C, strain ccr4, active compounds read low 1.01 | locus YAL026C, strain drs2, active compounds read low 0.992 | locus YAL030W, strain snc1, active compounds read low 1.03 | locus YBL061C, strain skt5, active compounds read low 1 | locus YBR009C, strain hhf1, active compounds read low 1.03 | locus YBR021W, strain FUR4, active compounds read low 0.974 | locus YBR023C, strain chs3, active compounds read low 1 | locus YBR171W, strain sec66, active compounds read low 1 | locus YBR229C, strain ROT2, active compounds read low 1.01 | locus YBR231C, strain swc5, active compounds read low 0.966 | locus YBR279W, strain paf1, active compounds read low 1.01 | locus YCL011C, strain gbp2, active compounds read low 1.03 | locus YCL016C, strain dcc1, active compounds read low 1 | locus YCL029C, strain bik1, active compounds read low 0.989 | locus YCL061C, strain MRC1, active compounds read low 1 | locus YCL069W, strain vba3, active compounds read low 0.999 | locus YCR088W, strain abp1, active compounds read low 1.01 | locus YDL005C, strain med2, active compounds read low 1.02 | locus YDL035C, strain GPR1, active compounds read low 0.999 | locus YDL040C, strain nat1, active compounds read low 1.02 | locus YDL074C, strain BRE1, active compounds read low 1 | locus YDL101C, strain DUN1, active compounds read low 1.01 | locus YDL185W, strain tfp1, active compounds read low 0.987 | locus YDL192W, strain arf1, active compounds read low 0.991 | locus YDR001C, strain nth1, active compounds read low 0.994 | locus YDR069C, strain doa4, active compounds read low 1.03 | locus YDR101C, strain arx1, active compounds read low 0.98 | locus YDR137W, strain rgp1, active compounds read low 0.913 | locus YDR159W, strain sac3, active compounds read low 0.968 | locus YDR162C, strain NBP2, active compounds read low 1.01 | locus YDR195W, strain ref2 1.01 | locus YDR297W, strain sur2, active compounds read low 1.01 | locus YDR318W, strain mcm21, active compounds read low 0.996 | locus YDR334W, strain swr1, active compounds read low 1 | locus YDR335W, strain msn5, active compounds read low 0.99 | locus YDR388W, active compounds read low 0.996 | locus YDR392W, strain spt3, active compounds read low 1.01 | locus YDR502C, strain sam2, active compounds read low 0.997 | locus YEL003W, strain gim4, active compounds read low 1.03 | locus YEL037C, strain rad23, active compounds read low 1 | locus YEL061C, strain CIN8 (second series), active compounds read low 0.997 | locus YEL061C, strain CIN8, active compounds read low 1.01 | locus YER015W, strain faa2, active compounds read low 0.993 | locus YER016W, strain bim1, active compounds read low 0.975 | locus YER110C, active compounds read low 0.991 | locus YER111C, strain swi4, active compounds read low 0.99 | locus YER155C, strain BEM2 (second series), active compounds read low 1.1 | locus YER155C, strain BEM2, active compounds read low 1 | locus YER167W, strain BCK2, active compounds read low 1.01 | locus YFR010W, strain ubp6, active compounds read low 1 | locus YGL078C, strain dbp3, active compounds read low 0.984 | locus YGL086W, strain mad1, active compounds read low 0.987 | locus YGL167C, strain pmr1, active compounds read low 0.998 | locus YGL173C, strain kem1, active compounds read low 0.975 | locus YGL227W, strain vid30, active compounds read low 0.999 | locus YGL240W, strain doc1, active compounds read low 1.05 | locus YGL248W, strain PDE1, active compounds read low 1.01 | locus YGL253W, strain hxk2, active compounds read low 0.984 | locus YGR078C, strain PAC10, active compounds read low 1.01 | locus YGR135W, strain pre9, active compounds read low 0.987 | locus YGR252W, strain gcn5, active compounds read low 0.942 | locus YHR013C, strain ard1, active compounds read low 1.01 | locus YHR027C, strain rpn1, active compounds read low 0.973 | locus YHR030C, strain SLT2, active compounds read low 1.01 and 0.971 | locus YHR079C, strain IRE1 (second series), active compounds read low 0.99 | locus YHR079C, strain IRE1, active compounds read low 0.976 | locus YHR094C, strain hxt1, active compounds read low 0.996 | locus YHR129C, strain ARP1, active compounds read low 1.01 | locus YHR142W, strain chs7, active compounds read low 0.979 | locus YHR200W, strain rpn10, active compounds read low 0.99 | locus YIL066C, strain RNR3, active compounds read low 1.01 | locus YIL073C, strain SPO22, active compounds read low 0.976 | locus YIL125W, strain kgd1, active compounds read low 0.984 | locus YIR030C, strain dcg1, active compounds read low 0.996 | locus YJL092W, strain hpr5, active compounds read low 1.01 | locus YJL095W, strain BCK1 (second series), active compounds read low 1.02 | locus YJL095W, strain BCK1, active compounds read low 1.02 and 0.993 | locus YJL115W, strain asf1, active compounds read low 1.01 | locus YJL129C, strain trk1, active compounds read low 0.973 | locus YJL134W, strain LCB3, active compounds read low 1.02 | locus YJL154C, strain vps35, active compounds read low 1.01 | locus YJL164C, strain tpk1, active compounds read low 1.02 | locus YJL166W, strain qcr8, active compounds read low 1.02 | locus YJL168C, strain set2, active compounds read low 0.985 | locus YJL187C, strain SWE1 (second series), active compounds read low 1.02 | locus YJR043C, strain POL32, active compounds read low 1.02 | locus YJR066W, strain TOR1, active compounds read low 0.978 | locus YKL009W, strain mrt4, active compounds read low 1.01 | locus YKL068W, active compounds read low 1 | locus YKL085W, strain MDH1 (second series), active compounds read low 1 | locus YKL085W, strain MDH1, active compounds read low 1 | locus YKL160W, strain elf1, active compounds read low 0.961 | locus YKL190W, strain CNB1, active compounds read low 1.01 | locus YKR001C, strain vps1, active compounds read low 0.953 | locus YKR026C, strain gcn3, active compounds read low 0.997 | locus YKR091W, strain srl3, active compounds read low 1 | locus YLL001W, strain dnm1, active compounds read low 1.02 | locus YLL026W, active compounds read low 0.999 | locus YLL041C, strain sdh2, active compounds read low 0.995 | locus YLR027C, strain aat2, active compounds read low 1 | locus YLR039C, strain RIC1, active compounds read low 1 | locus YLR058C, strain SHM2, active compounds read low 1.02 | locus YLR102C, strain apc9, active compounds read low 0.987 | locus YLR113W, strain HOG1, active compounds read low 0.957 | locus YLR221C, strain rsa3, active compounds read low 1.02 | locus YLR258W, strain gsy2, active compounds read low 0.994 | locus YLR262C, strain YPT6 (second series), active compounds read low 1.05 | locus YLR262C, strain YPT6, active compounds read low 1.01 | locus YLR268W, strain sec22, active compounds read low 0.972 | locus YLR320W, strain mms22, active compounds read low 1.04 | locus YLR330W, strain CHS5, active compounds read low 1.02 | locus YLR342W, strain FKS1 (second series), active compounds read low 0.965 | locus YLR342W, strain FKS1, active compounds read low 1.02 | locus YLR357W, strain rsc2, active compounds read low 0.994 | locus YLR370C, strain arc18, active compounds read low 1.01 | locus YLR371W, strain rom2, active compounds read low 0.982 | locus YLR384C, strain iki3, active compounds read low 1 | locus YLR418C, strain cdc73, active compounds read low 0.953 | locus YML016C, strain PPZ1, active compounds read low 1.02 | locus YML032C, strain rad52, active compounds read low 1 | locus YML120C, strain ndi1, active compounds read low 1.01 | locus YML124C, strain tub3, active compounds read low 0.996 | locus YMR058W, strain fet3, active compounds read low 0.97 | locus YMR078C, strain ctf18, active compounds read low 0.989 | locus YMR125W, strain sto1, active compounds read low 1.02 | locus YMR129W, active compounds read low 1 | locus YMR205C, strain PFK2, active compounds read low 1.02 | locus YMR223W, strain ubp8, active compounds read low 0.985 | locus YMR231W, strain pep5, active compounds read low 1 | locus YMR263W, strain SAP30, active compounds read low 1 | locus YMR307W, strain GAS1, active compounds read low 0.983 | locus YNL067W, strain RPL9B, active compounds read low 0.989 | locus YNL071W, strain lat1, active compounds read low 1.01 | locus YNL183C, strain NPR1, active compounds read low 0.921 | locus YNL209W, strain ssb2, active compounds read low 1 | locus YNL233W, strain BNI4, active compounds read low 1.01 | locus YNL248C, strain rpa49, active compounds read low 1.03 | locus YNL250W, strain rad50, active compounds read low 1.01 | locus YNL271C, strain bni1, active compounds read low 0.99 | locus YNL298W, strain CLA4, active compounds read low 0.994 | locus YNL307C, strain MCK1, active compounds read low 0.984 | locus YNL322C, strain KRE1 (second series), active compounds read low 1 | locus YNL322C, strain KRE1, active compounds read low 1.01 | locus YNR049C, strain mso1, active compounds read low 1.01 | locus YNR052C, strain pop2, active compounds read low 0.983 | locus YOL006C, strain TOP1, active compounds read low 1.01 | locus YOL012C, strain htz1 0.571 | locus YOL147C, strain pex11, active compounds read low 0.997 | locus YOR001W, strain rrp6, active compounds read low 1.03 | locus YOR061W, strain CKA2, active compounds read low 1.02 | locus YOR069W, strain VPS5, active compounds read low 1.01 | locus YOR070C, strain gyp1, active compounds read low 1 | locus YOR080W, strain dia2, active compounds read low 1 | locus YOR083W, strain WHI5, active compounds read low 0.942 | locus YOR106W, strain vam3, active compounds read low 0.913 | locus YOR136W, strain idh2, active compounds read low 0.993 | locus YOR144C, strain elg1, active compounds read low 0.983 | locus YOR184W, strain ser1, active compounds read low 0.992 | locus YOR231W, strain MKK1, active compounds read low 0.98 | locus YOR265W, strain rbl2, active compounds read low 0.989 | locus YOR270C, strain vph1, active compounds read low 1.06 | locus YOR290C, strain snf2, active compounds read low 1 | locus YOR316C, strain cot1, active compounds read low 0.998 | locus YPL051W, strain arl3, active compounds read low 1 | locus YPL055C, strain LGE1, active compounds read low 0.99 | locus YPL078C, strain atp4, active compounds read low 0.986 | locus YPL106C, strain sse1, active compounds read low 0.983 | locus YPL240C, strain hsp82, active compounds read low 1 | locus YPL256C, strain CLN2, active compounds read low 1 | locus YPR119W, strain clb2, active compounds read low 0.994 | locus YPR141C, strain kar3, active compounds read low 0.993 | locus YPR163C, strain tif3, active compounds read low 1 | locus YPR167C, strain met16, active compounds read low 0.993 | strain wtn01, active compounds read low 0.979
